Here are results for 40 compounds from PubChem BioAssay (EPA / NIEHS).

Inconclusive results are not listed. Calls of active or inactive are those of the source. Rule for the calls: active = hit-call score of the fitted dose curve at least 0.9, where 1 is the maximum; inconclusive = response in the unintended direction; inactive = score below 0.9.

Read-out in this experiment: sulfotransferase (SULT2A), SULT2A1 (gene 6822)
The experiment can be described thus: CLD_SULT2A_24hr: CellzDirect (CLD) Gene Expression Assay for sulfotransferase (SULT2A) at 24 hours (AID 2283694).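 For AC50: potency for increased SULT2A1 mRNA level as induction over DMSO baseline.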 How it is done:
CLD_24hr is a cell-based, multiplexed-readout assay that uses hepatocyte, a human liver primary cell, with measurements taken at 24 hours after chemical dosing in a 96-well plate.CLD_SULT2A_24hr is one of 16 assay component(s) measured or calculated from the CLD_24hr assay. It is designed to make measurements of mRNA induction, a form of inducible reporter, as detected with chemiluminescence signals by Quantitative Nuclease Protection Assay (qNPA) technology.Data from the assay component CLD_SULT2A_24hr was analyzed at the endpoint, CLD_SULT2A_24hr, in the positive analysis fitting direction relative to DMSO as the negative control and baseline of activity. Using a type of inducible reporter, gain-of-signal activity can be used to understand changes in the reporter gene as they relate to the gene SULT2A1. Furthermore, this assay endpoint can be referred to as a primary readout. To generalize the intended target to other relatable targets, this assay endpoint is annotated to the transferase intended target family, where subfamily is sulfotransferase.
Human hepatocyte cultures were treated daily for two consecutive days with fresh dosing solutions containing appropriate concentrations of the 320 ToxCast chemicals (chemical identities were blinded to CellzDirect and other ToxCast collaborators), vehicle control (0.2% DMSO), and positive control inducers as summarized in Table 1. Due to the large number of treatment groups and chemicals examined, the ToxCast chemicals were divided into two groups (spanning two independent cultures of hepatocytes from separate donor preparations (Hu778: ToxCast plates 1 and 2; Hu776: ToxCast plates 3 and 4). Each preparation of human hepatocyte cultures was treated with respective vehicle control, medium only control, set of six positive controls/reference chemicals for the five hepatic receptor pathways, and a subset of eight of the ToxCast chemicals (indoxacarb, pyrithiobac-sodium, norflurazon, cyhalofop-butyl, methomyl, thiram, acetochlor, and propiconazole). These replicate data, coupled with internal replicates designed within the blinded ToxCast chemical library, provided additional data to evaluate interindividual differences between hepatocyte preparations and their potential impact on chemical profiles.Cell morphology and integrity were evaluated using phase-contrast microscopy as an indicator of hepatocyte cell health (Tyson & Green, 1987). Cultures for each treatment group (i.e., media, vehicle [0.2% DMSO], positive control inducers [multiple concentrations], and the ToxCast chemicals [multiple concentrations]) were observed and cell morphology was assessed relative to vehicle control cultures at each harvest time point (0, 6, 24, or 48 h). […] Images were evaluated at the conclusion of the study to assess changes in cell integrity and account for the effects of chemical exposure on uncharacteristic changes in concentration-dependent gene expression profiles. The results from these determinations of apparent cytotoxicity were annotated (yes/no) alongside the corresponding qNPA data for reference.At the conclusion of each treatment period, hepatocyte cultures (96-well) were washed with 1 volume of HBSS, lysed by addition of 25 ul ArrayPlate lysis buffer (HTG, Tucson, AZ), and 70 ul/well of Denaturation Oil, denatured by incubation at 95C for 10 min, and frozen at approximately -70C until analysis by nuclease protection assay (qNPA) (Roberts et al., 2007). For qNPA analysis, cell lysates were thawed at 50C for approximately 30 min, qNPA probes were added, and samples were incubated at 95C for 10 min to begin the detection process by denaturing the target RNA, dissociating the duplexes and secondary structure hybridization. At the conclusion of the hybridization period, S1 nuclease reagent was added to each sample to digest all nonprotected nucleotides at 50C for 60-90 min. […]
`Nc1c(Cl)cc([N+](=O)[O-])cc1Cl`: the compound was classed as inactive.

`CCc1cccc(CC)c1N(COC)C(=O)CCl`: the call was inactive.

For the compound `CCOP(=S)(OCC)OC(Cl)C(Cl)(Cl)Cl` (stereo not given), the outcome was inactive.

`CN1COCN(Cc2cnc(Cl)s2)C1=N[N+](=O)[O-]`: the call was inactive.

Take `CC(COc1ccc(Oc2ccccc2)cc1)Oc1ccccn1` (stereo not given): the compound was classed as inactive.

`CC(C)[C@H](C(=O)O[C@H](C#N)c1cccc(Oc2ccccc2)c1)c1ccc(Cl)cc1`: the outcome was inactive.

For `CCOP(=S)(OCC)Oc1ccc([N+](=O)[O-])cc1`, the result was inactive.

Take `COc1cc(OC)nc(Sc2cccc(Cl)c2C(=O)O)n1`: the outcome was inactive.

Consider `CCOP(=S)(OCC)Oc1cc(C)nc(C(C)C)n1`, for which the compound was called inactive.

As to `N#CSCSC#N`, the compound was called inactive.

One may read the AC50 as the midpoint of the concentration-response curve, whichever way the signal moves. `C[Si](Cn1cncn1)(c1ccc(F)cc1)c1ccc(F)cc1`: the AC50 is 20 µM (active).

As for `Cc1ccn2nc(S(=O)(=O)Nc3c(F)cccc3F)nc2n1`, the compound was classed as inactive.

Regarding `COc1cccc(C(=O)NN(C(=O)c2cc(C)cc(C)c2)C(C)(C)C)c1C`, the compound was classed as inactive.

In the case of `CCCCOC(=O)[C@@H](C)Oc1ccc(Oc2ccc(C#N)cc2F)cc1`, the outcome was inactive.

`CCCCSP(=O)(SCCCC)SCCCC`: the call was inactive.

Take `FC(F)C(F)(F)OCC(Cn1cncn1)c1ccc(Cl)cc1Cl` (stereo not given): the call was inactive.

Regarding `CSC1=N[C@@](C)(c2ccccc2)C(=O)N1Nc1ccccc1`, the compound was classed as inactive.

As for `CCOP(=S)(OCC)SCCSCC`, the compound was classed as inactive.

`CON=C(C(=O)OC)c1ccccc1CON=C(C)c1cccc(C(F)(F)F)c1`: the result was inactive.

As to `CCOP(=S)(OCC)Oc1ccc2c(C)c(Cl)c(=O)oc2c1`, the compound was called inactive.

With `O=C(O)c1cc(Oc2ccc(C(F)(F)F)cc2Cl)ccc1[N+](=O)[O-]`, the result was inactive.

Regarding `CCOP(=O)(OCC)Oc1cc(C)nc(C(C)C)n1`, the compound was classed as inactive.

Regarding `CCCCN(CC)c1c([N+](=O)[O-])cc(C(F)(F)F)cc1[N+](=O)[O-]`, the call was inactive.

On to `CCC(CC)Nc1c([N+](=O)[O-])cc(C)c(C)c1[N+](=O)[O-]`, for which the result was inactive.

Take `CCc1cccc(C)c1N(C(=O)CCl)C(C)COC` (stereo not given): the outcome was inactive.

As for `CC1=NNC(=O)N(/N=C/c2cccnc2)C1`, the compound was called inactive.

For the compound `COc1ccc(C(=CC(=O)N2CCOCC2)c2ccc(Cl)cc2)cc1OC`, the result was inactive.

Take `CC(C1CC1)C(O)(Cn1cncn1)c1ccc(Cl)cc1` (stereo not given): the outcome was inactive.

Take `CCCOc1nn(C(=O)NS(=O)(=O)c2ccccc2C(=O)OC)c(=O)n1C`: the result was inactive.

For `CCNc1nc(Cl)nc(NC(C)(C)C#N)n1`, the compound was classed as inactive.

Regarding `CNc1cnn(-c2cccc(C(F)(F)F)c2)c(=O)c1Cl`, the compound was called inactive.

For `C#CCC1=C(C)C(OC(=O)C2C(C=C(C)C)C2(C)C)CC1=O` (stereo not given), the result was inactive.

With `CCC(=O)Nc1ccc(Cl)c(Cl)c1`, the result was inactive.

Take `CN(C)[C@@H]1C(=O)C(C(N)=O)=C(O)[C@@]2(O)C(=O)C3=C(O)c4c(O)cccc4[C@@](C)(O)[C@H]3[C@H](O)[C@@H]12`: the result was inactive.

Consider `CC(=NC#N)N(C)Cc1ccc(Cl)nc1`, for which the compound was classed as inactive.

As for `CC[C@H](C)[C@H]1O[C@]2(C=C[C@@H]1C)C[C@@H]1C[C@@H](C/C=C(\C)[C@@H](O[C@H]3C[C@H](OC)[C@@H](O[C@H]4C[C@H](OC)[C@@H](NC)[C@H](C)O4)[C@H](C)O3)[C@@H](C)/C=C/C=C3\CO[C@@H]4[C@H](O)C(C)=C[C@@H](C(=O)O1)[C@]34O)O2`, the AC50 is 0.336 µM (active).

With `CCOP(=S)(Oc1cnc(C(C)(C)C)nc1)OC(C)C` (stereo not given), the call was inactive.

As for `C=C(C)[C@H]1Cc2c(ccc3c2O[C@@H]2COc4cc(OC)c(OC)cc4[C@@H]2C3=O)O1`, the AC50 was 3.88 µM (active).

For `Cc1nn(-c2cc(NS(C)(=O)=O)c(Cl)cc2Cl)c(=O)n1C(F)F`, the compound was classed as inactive.

For `CSc1nc(NC(C)C)nc(NC(C)C)n1`, the outcome was inactive.
